Experimental findings from the supplement of paper PMC10646978 are described below.

Holding throughout (settings): modulator concentration 10 µM
Assay [1] deals with RAW-Dual (murine macrophage reporter line). The assay can be described thus: NF-kB reporter (SEAP) activity fold change vs agonist alone; higher = enhanced NF-kB activity. In short, it runs like this:
(§1)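 RAW-Dual murine macrophage reporter cells were seeded at 50 000 per well in 384-well plates and pre-incubated 1 hour at 37 °C with compound pin-transferred to 10 μM final. After 1 hour, a PRR agonist was added and cells incubated overnight. Supernatant NF-κB (SEAP, QUANTI-Blue, 620 nm absorbance) and IRF (Lucia luciferase, QUANTI-Luc, luminescence) signals were divided by the mean agonist-only control on the same plate to give fold change. Two replicate plates were averaged, with errors by propagation.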

For assay [2] the test system is unchanged. Kind of assay: IRF reporter (Lucia luciferase) activity fold change vs agonist alone; higher = enhanced IRF activity. In short, it runs like this:
as §1

For assay [3] the test system is unchanged. Kind of assay: viability score (confluency relative to resting cells, overnight) (fraction); higher = more viable, active = viable (0.7 or more). The method, boiled down:
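In 384-well plates, RAW-Dual macrophages received compound at a final 10 μM overnight. Two confluency masks were then made with IncuCyte software from IncuCyte images of all imaged wells. The viability score is defined as confluency relative to resting cells. Passing the cutoff required both masks to lie above 70% of resting cells.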

The mark [4] stands for this setting: agonist: CpG ODN 1826 0.5 ug/mL.

± gives the standard deviation.

As to `CN1CCN(CCOc2cc(OC3CCOCC3)c3c(Nc4c(Cl)ccc5c4OCO5)ncnc3c2)CC1`, the NF-kB reporter in assay [1] (setting [4]) worked out at 0.135 ± 0.02; in assay [1] (agonist: LPS 0.1 ug/mL), 1.48 ± 0.29; in assay [1] (agonist: MPLA […]) it was 1.99 ± 0.11. In addition, the figures for the IRF reporter in assay [2] (agonist: 3'3'-cGAMP 10 ug/mL), in assay [2] (agonist: LPS 0.1 ug/mL) and in assay [2] (agonist: MPLA […]) were 0.395 ± 0.012, 0.597 ± 0.13 and 0.983 ± 0.17, respectively. The viability score in assay [3] is 0.886 (active).

With `COC(=O)C1=C(C)NC(C)=C(C(=O)OCCN(C)Cc2ccccc2)C1c1cccc([N+](=O)[O-])c1.Cl` (centres undefined), the NF-kB reporter in assay [1] (setting [4]) came out at 0.996 ± 0.055; in assay [1] (agonist: LPS 0.1 ug/mL) it was 0.91 ± 0.074; in assay [1] (agonist: MPLA […]), 0.887 ± 0.047. Further, the IRF reporter in assay [2] (agonist: 3'3'-cGAMP 10 ug/mL) worked out at 1.1 ± 0.052; in assay [2] (agonist: LPS 0.1 ug/mL), 1.01 ± 0.16; in assay [2] (agonist: MPLA […]) it was 0.988 ± 0.29. Besides, in assay [3], the viability score was 0.397 (inactive).

As to `CC(=O)N1N=C(c2ccc(N(C)C)cc2)CC1c1ccccc1` (centres undefined), the NF-kB reporter in assay [1] (setting [4]) is 0.932 ± 0.08; in assay [1] (agonist: LPS 0.1 ug/mL) it was 1.04 ± 0.073; in assay [1] (agonist: MPLA […]), 1.01 ± 0.047. For the same compound, the IRF reporter was 0.794 ± 0.048 in assay [2] (agonist: 3'3'-cGAMP 10 ug/mL), 1.01 ± 0.042 in assay [2] (agonist: LPS 0.1 ug/mL) and 1.1 ± 0.072 in assay [2] (agonist: MPLA […]). Further, the viability score in assay [3] is 1 (active).

In the case of `COc1ccc(C(=O)Nc2sc3c(c2C(N)=O)CCC(C)C3)c(OC)c1` (centres undefined), the NF-kB reporter in assay [1] (setting [4]) came out at 1.09 ± 0.11; in assay [1] (agonist: LPS 0.1 ug/mL), 1.08 ± 0.067; in assay [1] (agonist: MPLA […]), 0.947 ± 0.058. Also, the IRF reporter in assay [2] (agonist: 3'3'-cGAMP 10 ug/mL) is 0.907 ± 0.068; in assay [2] (agonist: LPS 0.1 ug/mL), 1.5 ± 0.2; in assay [2] (agonist: MPLA […]), 1.22 ± 0.11. In addition, the viability score in assay [3] is 1.01 (active).

Consider `Cc1nnc(NC(=O)c2cccc([N+](=O)[O-])c2)s1`, for which the results for the NF-kB reporter in assay [1] (setting [4]), in assay [1] (agonist: LPS 0.1 ug/mL) and in assay [1] (agonist: MPLA […]) were 1.03 ± 0.084, 0.97 ± 0.093 and 0.999 ± 0.038, respectively. For the same compound, the IRF reporter in assay [2] (agonist: 3'3'-cGAMP 10 ug/mL) was determined as 1.05 ± 0.25; in assay [2] (agonist: LPS 0.1 ug/mL) it was 1.06 ± 0.049; in assay [2] (agonist: MPLA […]) it was 1.09 ± 0.15. Moreover, the viability score in assay [3] was 1 (active).

Turning to `O=C(O)CCC(=O)Nc1ccc(Br)cc1C(=O)c1ccc(Cl)cc1`, the NF-kB reporter is 0.993 ± 0.08 in assay [1] (setting [4]), 1.05 ± 0.058 in assay [1] (agonist: LPS 0.1 ug/mL) and 0.951 ± 0.066 in assay [1] (agonist: MPLA […]). Moreover, the results for the IRF reporter in assay [2] (agonist: 3'3'-cGAMP 10 ug/mL), in assay [2] (agonist: LPS 0.1 ug/mL) and in assay [2] (agonist: MPLA […]) were 0.986 ± 0.031, 1.31 ± 0.19 and 1.08 ± 0.18, respectively. Further, the viability score in assay [3] was 1.01 (active).

With `CC1COc2c(N3CCN(C)CC3)c(F)cc3c(=O)c(C(=O)O)cn1c23` (centres undefined) [Prestw-237], the figures for the NF-kB reporter in assay [1] (setting [4]), in assay [1] (agonist: LPS 0.1 ug/mL) and in assay [1] (agonist: MPLA […]) were 1.46 ± 0.24, 1.01 ± 0.12 and 1.12 ± 0.16, respectively. For the same compound, the figures for the IRF reporter in assay [2] (agonist: 3'3'-cGAMP 10 ug/mL), in assay [2] (agonist: LPS 0.1 ug/mL) and in assay [2] (agonist: MPLA […]) were 1.14 ± 0.033, 0.8 ± 0.078 and 0.894 ± 0.15, respectively. Moreover, the viability score in assay [3] was 0.983 (active).

For `C=CCN1C(=O)C(=C2SC(=S)N(C)C2=O)c2ccccc21`, the NF-kB reporter is 0.76 ± 0.072 in assay [1] (setting [4]), 0.833 ± 0.085 in assay [1] (agonist: LPS 0.1 ug/mL) and 1.03 ± 0.12 in assay [1] (agonist: MPLA […]). Further, the IRF reporter in assay [2] (agonist: 3'3'-cGAMP 10 ug/mL) is 0.971 ± 0.05; in assay [2] (agonist: LPS 0.1 ug/mL) it was 1.33 ± 0.078; in assay [2] (agonist: MPLA […]), 1.42 ± 0.15. In addition, the viability score in assay [3] was 0.997 (active).

As for `CCN(CC)C(=S)SSC(=S)N(CC)CC`, the NF-kB reporter in assay [1] (setting [4]) is 1.2 ± 0.097; in assay [1] (agonist: LPS 0.1 ug/mL), 0.633 ± 0.041; in assay [1] (agonist: MPLA […]), 2.07 ± 0.22. The IRF reporter is 2.71 ± 0.29 in assay [2] (agonist: 3'3'-cGAMP 10 ug/mL), 0.201 ± 0.025 in assay [2] (agonist: LPS 0.1 ug/mL) and 0.114 ± 0.018 in assay [2] (agonist: MPLA […]). Also, the viability score in assay [3] was 0.461 (inactive).

`CCN(CC)c1ccc(C=NNC(=O)c2ccncc2)cc1`: the NF-kB reporter in assay [1] (setting [4]) is 1.16 ± 0.11; in assay [1] (agonist: LPS 0.1 ug/mL), 0.926 ± 0.12; in assay [1] (agonist: MPLA […]), 1.05 ± 0.06. In addition, the IRF reporter in assay [2] (agonist: 3'3'-cGAMP 10 ug/mL) came to 0.676 ± 0.12; in assay [2] (agonist: LPS 0.1 ug/mL) it was 0.948 ± 0.058; in assay [2] (agonist: MPLA […]) it was 1.11 ± 0.076. In assay [3], the viability score is 0.991 (active).

Consider `Oc1ccc2ccccc2c1SSc1c(O)ccc2ccccc12`, for which the NF-kB reporter is 0.639 ± 0.15 in assay [1] (setting [4]), 0.993 ± 0.14 in assay [1] (agonist: LPS 0.1 ug/mL) and 1.18 ± 0.15 in assay [1] (agonist: MPLA […]). Further, the results for the IRF reporter in assay [2] (agonist: 3'3'-cGAMP 10 ug/mL), in assay [2] (agonist: LPS 0.1 ug/mL) and in assay [2] (agonist: MPLA […]) were 0.09 ± 0.0053, 0.919 ± 0.1 and 0.908 ± 0.096, respectively. For the same compound, in assay [3], the viability score was 0.963 (active).

For `CC1=NN(c2ccc(C)cc2)C(=O)C1=Cc1c(C)nn(-c2ccc(C)cc2C)c1O`, the NF-kB reporter in assay [1] (setting [4]) was determined as 1.03 ± 0.08; in assay [1] (agonist: LPS 0.1 ug/mL), 0.922 ± 0.089; in assay [1] (agonist: MPLA […]), 1.02 ± 0.096. The IRF reporter in assay [2] (agonist: 3'3'-cGAMP 10 ug/mL) was found to be 0.986 ± 0.046; in assay [2] (agonist: LPS 0.1 ug/mL), 1.21 ± 0.2; in assay [2] (agonist: MPLA […]) it was 1.26 ± 0.19. In addition, the viability score in assay [3] was 1.03 (active).
